Records with an inconclusive call do not appear. Activity calls are given as the source filed them. Calls follow the shape of the dose curve; as a rule, active = well fitted curve in the direction sought with a large enough effect; inconclusive = small, poorly fitted or top-dose-only effect, or another doubt; inactive = no such curve, though single readings can be large; an effect the other way counts as inactive or inconclusive.

The subject of assay [1] is HEK293T. The experiment in a line: qHTS assay to identify novel small-molecules to repurpose for Merkel cell carcinoma treatment (AID 1296009). Also: nearly all actives have a fitted effect of over 60% in size. The settings on record: MCC and control cell lines, CellTiter-Glo viability, 72 h; at 44.8 µM (top of the series) unless noted. The procedure, abridged: (§1)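 Luminescence from CellTiter-Glo, read 10 min after addition at room temperature, reported viability following a 72 hr, 37 degree celsius treatment with NPC or MIPE compounds in titration; values normalized to plate controls.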
(In general: qHTS replaces the single test concentration by a dilution series.)

Assay [2] deals with MCC-13. Described as above. The settings on record: MCC and control cell lines, CellTiter-Glo viability, 72 h; series mostly up to 46 µM. The procedure, abridged:
as §1
Background: Cellular ATP, detected with luciferase, serves as a proxy for viable cell number.

The subject of assay [3] is MCC-26. Described as above. The settings on record: MCC and control cell lines, CellTiter-Glo viability, 72 h; series mostly up to 46 µM. The method, boiled down:
as §1

The subject of assay [4] is MKL-1. The description is as above. The settings on record: MCC and control cell lines, CellTiter-Glo viability, 72 h; series mostly up to 46 µM. The procedure, abridged:
as §1

For assay [5], the system named is MKL-2. The description is as above. The settings on record: MCC and control cell lines, CellTiter-Glo viability, 72 h; series mostly up to 46 µM. The procedure, abridged: as §1
Assay [6] deals with UISO. Described as above. The settings on record: MCC and control cell lines, CellTiter-Glo viability, 72 h; series mostly up to 46 µM. The method, boiled down: as §1
Assay [7] has as its system WaGa. The assay is described as above. The settings on record: MCC and control cell lines, CellTiter-Glo viability, 72 h; series mostly up to 46 µM. The procedure, abridged: as §1
The subject of assay [8] is C33A. The experiment in a line: Primary qHTS to identify gynecologic anti-cancer compounds using libraries of approved drugs and bioactive compounds (AID 1345084). Also: nearly all actives have a fitted effect of over 55% in size. The settings on record: Gynecologic cancer cell panel viability, ATPlite luminescence, 48 h; series mostly up to 57.5 µM. The procedure, abridged: (§2)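 Cell viability after 48 h drug treatment, ATPlite luminescence readout; five doses.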

The test system of assay [9] is CAOV3. The assay is described as above. The conditions noted are these: Gynecologic cancer cell panel viability, ATPlite luminescence, 48 h; series mostly up to 57.5 µM. The method, boiled down: as §2
Assay [10] concerns CASKI. The description is as above. The conditions noted are these: Gynecologic cancer cell panel viability, ATPlite luminescence, 48 h; series mostly up to 57.5 µM. The procedure, abridged:
as §2

Assay [11] concerns Es-2. The description is as above. The settings on record: Gynecologic cancer cell panel viability, ATPlite luminescence, 48 h; series mostly up to 57.5 µM. The procedure, abridged: as §2
The subject of assay [12] is HeLa. The assay is described as above. The conditions noted are these: Gynecologic cancer cell panel viability, ATPlite luminescence, 48 h; series mostly up to 57.5 µM. The method, boiled down: as §2
The subject of assay [13] is Hek293T. The assay is described as above. The conditions noted are these: Gynecologic cancer cell panel viability, ATPlite luminescence, 48 h, control line for the selectivity index; series mostly up to 57.5 µM. The method, boiled down:
as §2

Assay [14] relates to JEG-3. Described as above. The settings on record: Gynecologic cancer cell panel viability, ATPlite luminescence, 48 h; series mostly up to 57.5 µM. The procedure, abridged:
as §2

For assay [15], the system named is OV90. The assay is described as above. The settings on record: Gynecologic cancer cell panel viability, ATPlite luminescence, 48 h; series mostly up to 57.5 µM. The method, boiled down:
as §2

For assay [16], the system named is PA-1. Described as above. The conditions noted are these: Gynecologic cancer cell panel viability, ATPlite luminescence, 48 h; series mostly up to 57.5 µM. The method, boiled down:
as §2

Assay [17] has as its system SKOV3. The assay is described as above. The settings on record: Gynecologic cancer cell panel viability, ATPlite luminescence, 48 h; series mostly up to 57.5 µM. The method, boiled down:
as §2

The subject of assay [18] is Tov-21-G. The description is as above. The conditions noted are these: Gynecologic cancer cell panel viability, ATPlite luminescence, 48 h; series mostly up to 57.5 µM. The method, boiled down:
as §2

In assay [19] the test system is Tov112D. The description is as above. The conditions noted are these: Gynecologic cancer cell panel viability, ATPlite luminescence, 48 h; series mostly up to 57.5 µM. The procedure, abridged: as §2
Potency is read from the fitted curve at half-maximal effect.

`CCCCC(CC)COC(=O)c1ccccc1C(=O)O` (configuration not stated): the outcome in [1] is “inactive [at 92 µM]”. Besides, the Potency result in [2], in assay [3], in assay [4], in [5], in assay [6] and in assay [7] was “inactive” in each case. For the same compound, the Potency result in assay [8], in assay [9], in [10], in [11], in assay [12] and in assay [13] was “inactive” throughout. Besides, the Potency entry in assay [14], in assay [15], in [16], in assay [17], in assay [18] and in assay [19] was “inactive” throughout.

In the case of `O=C(O)CCCC[P+](c1ccccc1)(c1ccccc1)c1ccccc1`, the call in [1] was inactive. Further, the Potency entry in assay [2], in [3], in assay [4], in assay [5], in assay [6] and in assay [7] was “inactive” in each case. For the same compound, the Potency result in assay [8], in assay [9], in assay [10], in [11], in assay [12] and in assay [13] was “inactive” throughout. Also, the Potency result in [14], in assay [15], in assay [16], in assay [17], in assay [18] and in [19] was “inactive” throughout.

For the compound `O=C1CC2(CCCC2)CC(=O)N1CCNCC1COc2ccccc2O1` (configuration not stated), in [1], the call was inactive. In addition, the Potency result in assay [2], in assay [3], in assay [4], in [5], in assay [6] and in assay [7] was “inactive” in each case. Moreover, the Potency result in [8], in [9], in [10], in assay [11], in assay [12] and in assay [13] was “inactive” each time. The Potency result in [14], in assay [15], in assay [16], in assay [17], in assay [18] and in assay [19] was “inactive” each time.

`Cc1ccc(-c2ccccc2C#N)cc1`: in [1], the outcome was inactive. The Potency entry in [2], in [3], in assay [4], in assay [5], in assay [6] and in assay [7] was “inactive” throughout. Moreover, the Potency entry in assay [8], in [9], in assay [10], in assay [11], in assay [12] and in assay [13] was “inactive” in each case. Moreover, the Potency result in [14], in [15], in [16], in assay [17], in assay [18] and in assay [19] was “inactive” throughout.

With `CC1(C)OC(=O)Nc2ccc(Br)cc21`, the result in [1] was inactive. The Potency result in [2], in assay [3], in [4], in assay [5], in assay [6] and in [7] was “inactive” each time. Moreover, the Potency result in [8], in assay [9], in [10], in assay [11], in assay [13] and in assay [14] was “inactive” in each case. Moreover, the Potency entry in [15], in [16], in assay [17], in [18] and in assay [19] was “inactive” in each case. Further, the Potency in [12] is 10 µM (active).

For the compound `O=C(Oc1ccccc1)c1ccccc1O`, in assay [1], the compound was called inactive. For the same compound, the Potency entry in [2], in assay [3], in assay [4], in assay [5], in [6] and in [7] was “inactive” each time. Besides, the Potency entry in [8], in assay [9], in assay [10], in [11], in assay [12] and in assay [13] was “inactive” in each case. Further, the Potency entry in assay [14], in assay [15], in [16], in assay [17], in assay [18] and in assay [19] was “inactive” each time.

`CC(=O)N[C@@H](CCC(N)=O)C(=O)O`: the compound was classed as inactive in assay [1]. Besides, the Potency result in [2], in assay [3], in assay [4], in assay [5], in assay [6] and in [7] was “inactive” throughout. Further, the Potency entry in assay [8], in assay [9], in assay [10], in assay [11], in [12] and in [13] was “inactive” in each case. In addition, the Potency entry in [14], in assay [15], in [16], in assay [17], in [18] and in [19] was “inactive” in each case.

For `CCOc1c(N2CCOCC2)cnn(C)c1=O`, the call in assay [1] was inactive. Besides, the Potency result in assay [2], in assay [3], in [4], in [5], in assay [6] and in assay [7] was “inactive” each time. Besides, the Potency result in [8], in assay [9], in [10], in assay [11], in [12] and in assay [13] was “inactive” each time. For the same compound, the Potency result in assay [14], in [15], in assay [16], in assay [17], in [18] and in [19] was “inactive” in each case.

`O=C(O)[C@H](O)[C@@H](O)[C@H](O[C@@H]1O[C@H](CO)[C@H](O)[C@H](O)[C@H]1O)[C@H](O)CO`: the call in assay [1] was inactive. Besides, the Potency result in assay [2], in [3], in [4], in [5], in assay [6] and in assay [7] was “inactive” throughout. Moreover, the Potency result in [8], in assay [9], in assay [10], in assay [11], in assay [12] and in assay [13] was “inactive” throughout. The Potency result in assay [14], in [15], in assay [16], in [18] and in assay [19] was “inactive” throughout.

Turning to `O=C(CCCCCCCCC#CI)Oc1ccccc1`, the compound was classed as inactive in [1]. For the same compound, the Potency result in assay [2], in assay [3], in assay [6], in assay [8], in [9] and in assay [10] was “inactive” each time. The Potency result in [11], in assay [12], in [13], in assay [14], in [15] and in assay [16] was “inactive” each time. Besides, the Potency result in assay [17], in assay [18] and in assay [19] was “inactive” in each case. The Potency in [4] was 13.3 µM (active); in assay [5], 9.44 µM (active); in assay [7], 11.9 µM (active).

With `Cc1ccccc1N1CCN(CCc2nnc3n2CCCC3)CC1`, in [1], the compound was classed as inactive. The Potency entry in [2], in assay [3], in assay [4], in assay [5], in assay [6] and in [7] was “inactive” in each case. In addition, the Potency entry in assay [8], in assay [9], in assay [10], in assay [11], in assay [12] and in assay [13] was “inactive” each time. The Potency result in assay [14], in assay [15], in assay [16], in assay [17], in assay [18] and in assay [19] was “inactive” throughout.

As to `C1=CC2C3C=CC(C3)C2C1` (configuration not stated), the outcome in assay [1] is “inactive [at 92 µM]”. Further, the Potency entry in assay [2], in [3], in [4], in assay [5], in [6] and in assay [7] was “inactive” each time. Also, the Potency result in assay [8], in assay [9], in [10], in assay [11], in assay [12] and in [13] was “inactive” in each case. The Potency result in assay [14], in assay [15], in assay [16], in assay [18] and in [19] was “inactive” in each case.

As for `CC(C)(C)C(=O)OCOC(=O)C1N2C(=O)CC2S(=O)(=O)C1(C)C` (configuration not stated), in [1], the result was inactive. Moreover, the Potency result in assay [2], in [3], in assay [4], in [5], in assay [6] and in assay [7] was “inactive” each time. The Potency result in assay [8], in [9], in [10], in assay [11], in assay [12] and in [13] was “inactive” throughout. Moreover, the Potency entry in [14], in assay [15], in assay [16], in assay [17], in [18] and in assay [19] was “inactive” in each case.

On to `O=C(CCOCCOCCOCCOCCC(=O)Nc1c(I)cc(I)c(C(=O)O)c1I)Nc1c(I)cc(I)c(C(=O)O)c1I`, for which, in assay [1], the outcome was inactive. Also, the Potency result in assay [2], in [3], in assay [4], in assay [5], in assay [6] and in [7] was “inactive” throughout. In addition, the Potency entry in [8], in assay [9], in assay [10], in [11], in assay [12] and in assay [13] was “inactive” in each case. Further, the Potency entry in [14], in [15], in assay [16], in assay [17], in [18] and in assay [19] was “inactive” throughout.

Turning to `Cc1ccc2ccc(Cl)cc2n1`, the compound was called inactive in assay [1]. In addition, the Potency entry in [2], in assay [3], in assay [4], in assay [5], in assay [6] and in assay [7] was “inactive” in each case. Moreover, the Potency entry in assay [8], in [9], in assay [10], in [11], in assay [12] and in assay [13] was “inactive” in each case. Further, the Potency result in assay [14], in [15], in assay [16], in assay [18] and in [19] was “inactive” each time.

For the origin of these results see PubChem BioAssay (NCATS).
